Laboratory results: the supplement of paper PMC4466140

These binders were tested against AgAbp1 (assay: SPOT peptide array binding signal intensity (averaged, normalized) (arbitrary units (background-subtracted, floor 0; scale differs between SH3 domains)); higher = stronger binding of the SH3 domain to the peptide).
Procedure, shortened: (§1)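 GST-SH3 fusions from four yeast species, purified on glutathione Sepharose, were incubated at 10 μg/ml overnight at 4°C on membranes of synthetic 15-mer peptides in which cysteines were replaced with serines. Binding signal is the normalized, background-subtracted spot intensity averaged over replicates, in domain-specific arbitrary units.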

Binder	SPOT peptide array binding signal intensity
MFLISPPASPPPEFD	≤ 0

What follows are binders tested against AgBbc1 in the same assay as above.
Procedure, shortened: as §1

Binder	SPOT peptide array binding signal intensity
MFLISPPASPPPEFD	≤ 0

What follows are binders tested against AgBem1-D1 in the same assay as above.
Procedure, shortened: as §1

Binder	SPOT peptide array binding signal intensity
MFLISPPASPPPEFD	70

What follows are binders tested against AgBzz1-D1 in the same assay as above.
Procedure, shortened: as §1

Binder	SPOT peptide array binding signal intensity
MFLISPPASPPPEFD	≤ 0

The binders below were run against AgBzz1-D2 in the same assay as above.
Procedure, shortened: as §1

Binder	SPOT peptide array binding signal intensity
MFLISPPASPPPEFD	≤ 0

What follows are binders tested against AgCyk3 in the same assay as above.
Procedure, shortened: as §1

Binder	SPOT peptide array binding signal intensity
MFLISPPASPPPEFD	1.5

What follows are binders tested against AgFus1 in the same assay as above.
Procedure, shortened: as §1

Binder	SPOT peptide array binding signal intensity
MFLISPPASPPPEFD	4

The binders below were run against AgHof1 in the same assay as above.
Procedure, shortened: as §1

Binder	SPOT peptide array binding signal intensity
MFLISPPASPPPEFD	4

These binders were tested against AgHse1 in the same assay as above.
Procedure, shortened: as §1

Binder	SPOT peptide array binding signal intensity
MFLISPPASPPPEFD	≤ 0

These binders were tested against AgLsb1 in the same assay as above.
Procedure, shortened: as §1

Binder	SPOT peptide array binding signal intensity
MFLISPPASPPPEFD	≤ 0

Each binder was assayed against AgLsb4 in the same assay as above.
Procedure, shortened: as §1

Binder	SPOT peptide array binding signal intensity
MFLISPPASPPPEFD	≤ 0

These binders were tested against AgMyo5 in the same assay as above.
Procedure, shortened: as §1

Binder	SPOT peptide array binding signal intensity
MFLISPPASPPPEFD	388

What follows are binders tested against AgNbp2 in the same assay as above.
Procedure, shortened: as §1

Binder	SPOT peptide array binding signal intensity
MFLISPPASPPPEFD	2

These binders were tested against AgRvs167 in the same assay as above.
Procedure, shortened: as §1

Binder	SPOT peptide array binding signal intensity
MFLISPPASPPPEFD	≤ 0

What follows are binders tested against AgSho1 in the same assay as above.
Procedure, shortened: as §1

Binder	SPOT peptide array binding signal intensity
MFLISPPASPPPEFD	1.5

The binders below were run against AgSla1-D1-D2 in the same assay as above.
Procedure, shortened: as §1

Binder	SPOT peptide array binding signal intensity
MFLISPPASPPPEFD	3

The binders below were run against AgSla1-D3 in the same assay as above.
Procedure, shortened: as §1

Binder	SPOT peptide array binding signal intensity
MFLISPPASPPPEFD	1

The binders below were run against CaAbp1-D1 in the same assay as above.
Procedure, shortened: as §1

Binder	SPOT peptide array binding signal intensity
MFLISPPASPPPEFD	≤ 0

These binders were tested against CaAbp1-D2 in the same assay as above.
Procedure, shortened: as §1

Binder	SPOT peptide array binding signal intensity
MFLISPPASPPPEFD	≤ 0

These binders were tested against CaBbc1 in the same assay as above.
Procedure, shortened: as §1

Binder	SPOT peptide array binding signal intensity
MFLISPPASPPPEFD	6

These binders were tested against CaBem1-D1 in the same assay as above.
Procedure, shortened: as §1

Binder	SPOT peptide array binding signal intensity
MFLISPPASPPPEFD	≤ 0

The binders below were run against CaBzz1-D1 in the same assay as above.
Procedure, shortened: as §1

Binder	SPOT peptide array binding signal intensity
MFLISPPASPPPEFD	≤ 0

What follows are binders tested against CaBzz1-D2 in the same assay as above.
Procedure, shortened: as §1

Binder	SPOT peptide array binding signal intensity
MFLISPPASPPPEFD	≤ 0

Each binder was assayed against CaCyk3 in the same assay as above.
Procedure, shortened: as §1

Binder	SPOT peptide array binding signal intensity
MFLISPPASPPPEFD	2

These binders were tested against CaFus1 in the same assay as above.
Procedure, shortened: as §1

Binder	SPOT peptide array binding signal intensity
MFLISPPASPPPEFD	342

The binders below were run against CaHof1 in the same assay as above.
Procedure, shortened: as §1

Binder	SPOT peptide array binding signal intensity
MFLISPPASPPPEFD	≤ 0

The binders below were run against CaHse1 in the same assay as above.
Procedure, shortened: as §1

Binder	SPOT peptide array binding signal intensity
MFLISPPASPPPEFD	8

The binders below were run against CaLsb1 in the same assay as above.
Procedure, shortened: as §1

Binder	SPOT peptide array binding signal intensity
MFLISPPASPPPEFD	≤ 0

These binders were tested against CaLsb4 in the same assay as above.
Procedure, shortened: as §1

Binder	SPOT peptide array binding signal intensity
MFLISPPASPPPEFD	≤ 0

Each binder was assayed against CaMyo5 in the same assay as above.
Procedure, shortened: as §1

Binder	SPOT peptide array binding signal intensity
MFLISPPASPPPEFD	180

Each binder was assayed against CaNbp2 in the same assay as above.
Procedure, shortened: as §1

Binder	SPOT peptide array binding signal intensity
MFLISPPASPPPEFD	31

Each binder was assayed against CaRvs167 in the same assay as above.
Procedure, shortened: as §1

Binder	SPOT peptide array binding signal intensity
MFLISPPASPPPEFD	5.83

The binders below were run against CaRvs167-3 in the same assay as above.
Procedure, shortened: as §1

Binder	SPOT peptide array binding signal intensity
MFLISPPASPPPEFD	3.75

The binders below were run against CaSho1 in the same assay as above.
Procedure, shortened: as §1

Binder	SPOT peptide array binding signal intensity
MFLISPPASPPPEFD	19

What follows are binders tested against CaSla1-D1-D2 in the same assay as above.
Procedure, shortened: as §1

Binder	SPOT peptide array binding signal intensity
MFLISPPASPPPEFD	≤ 0

What follows are binders tested against CaSla1-D3 in the same assay as above.
Procedure, shortened: as §1

Binder	SPOT peptide array binding signal intensity
MFLISPPASPPPEFD	11.2

Each binder was assayed against ScAbp1 in the same assay as above.
Procedure, shortened: as §1

Binder	SPOT peptide array binding signal intensity
MFLISPPASPPPEFD	5.5

What follows are binders tested against ScBbc1 in the same assay as above.
Procedure, shortened: as §1

Binder	SPOT peptide array binding signal intensity
MFLISPPASPPPEFD	≤ 0

Each binder was assayed against ScBem1-D1 in the same assay as above.
Procedure, shortened: as §1

Binder	SPOT peptide array binding signal intensity
MFLISPPASPPPEFD	≤ 0

Each binder was assayed against ScBzz1-D1 in the same assay as above.
Procedure, shortened: as §1

Binder	SPOT peptide array binding signal intensity
MFLISPPASPPPEFD	7

These binders were tested against ScBzz1-D2 in the same assay as above.
Procedure, shortened: as §1

Binder	SPOT peptide array binding signal intensity
MFLISPPASPPPEFD	2

Each binder was assayed against ScCyk3 in the same assay as above.
Procedure, shortened: as §1

Binder	SPOT peptide array binding signal intensity
MFLISPPASPPPEFD	2

Each binder was assayed against ScFus1 in the same assay as above.
Procedure, shortened: as §1

Binder	SPOT peptide array binding signal intensity
MFLISPPASPPPEFD	7

The binders below were run against ScHof1 in the same assay as above.
Procedure, shortened: as §1

Binder	SPOT peptide array binding signal intensity
MFLISPPASPPPEFD	≤ 0

The binders below were run against ScHse1 in the same assay as above.
Procedure, shortened: as §1

Binder	SPOT peptide array binding signal intensity
MFLISPPASPPPEFD	≤ 0

Each binder was assayed against ScLsb1 in the same assay as above.
Procedure, shortened: as §1

Binder	SPOT peptide array binding signal intensity
MFLISPPASPPPEFD	≤ 0

The binders below were run against ScLsb2 in the same assay as above.
Procedure, shortened: as §1

Binder	SPOT peptide array binding signal intensity
MFLISPPASPPPEFD	≤ 0

The binders below were run against ScLsb3 in the same assay as above.
Procedure, shortened: as §1

Binder	SPOT peptide array binding signal intensity
MFLISPPASPPPEFD	≤ 0

These binders were tested against ScLsb4 in the same assay as above.
Procedure, shortened: as §1

Binder	SPOT peptide array binding signal intensity
MFLISPPASPPPEFD	≤ 0

These binders were tested against ScMyo3 in the same assay as above.
Procedure, shortened: as §1

Binder	SPOT peptide array binding signal intensity
MFLISPPASPPPEFD	735

These binders were tested against ScMyo5 in the same assay as above.
Procedure, shortened: as §1

Binder	SPOT peptide array binding signal intensity
MFLISPPASPPPEFD	650

The binders below were run against ScNbp2 in the same assay as above.
Procedure, shortened: as §1

Binder	SPOT peptide array binding signal intensity
MFLISPPASPPPEFD	20

Each binder was assayed against ScPex13 in the same assay as above.
Procedure, shortened: as §1

Binder	SPOT peptide array binding signal intensity
MFLISPPASPPPEFD	≤ 0

These binders were tested against ScRvs167 in the same assay as above.
Procedure, shortened: as §1

Binder	SPOT peptide array binding signal intensity
MFLISPPASPPPEFD	≤ 0

Each binder was assayed against ScSho1 in the same assay as above.
Procedure, shortened: as §1

Binder	SPOT peptide array binding signal intensity
MFLISPPASPPPEFD	≤ 0

What follows are binders tested against ScSla1-D1-D2 in the same assay as above.
Procedure, shortened: as §1

Binder	SPOT peptide array binding signal intensity
MFLISPPASPPPEFD	≤ 0

Each binder was assayed against ScSla1-D3 in the same assay as above.
Procedure, shortened: as §1

Binder	SPOT peptide array binding signal intensity
MFLISPPASPPPEFD	7.25

The binders below were run against SpAbp1-D1 in the same assay as above.
Procedure, shortened: as §1

Binder	SPOT peptide array binding signal intensity
MFLISPPASPPPEFD	≤ 0

What follows are binders tested against SpBbc1 in the same assay as above.
Procedure, shortened: as §1

Binder	SPOT peptide array binding signal intensity
MFLISPPASPPPEFD	0.5

These binders were tested against SpBzz1-D1 in the same assay as above.
Procedure, shortened: as §1

Binder	SPOT peptide array binding signal intensity
MFLISPPASPPPEFD	33.5

The binders below were run against SpBzz1-D2 in the same assay as above.
Procedure, shortened: as §1

Binder	SPOT peptide array binding signal intensity
MFLISPPASPPPEFD	≤ 0
VPPPMQPPPIESSNL	≤ 0

What follows are binders tested against SpCyk3 in the same assay as above.
Procedure, shortened: as §1

Binder	SPOT peptide array binding signal intensity
MFLISPPASPPPEFD	4
VPPPMQPPPIESSNL	6

What follows are binders tested against SpHof1 in the same assay as above.
Procedure, shortened: as §1

Binder	SPOT peptide array binding signal intensity
MFLISPPASPPPEFD	7.5
VPPPMQPPPIESSNL	4.5

What follows are binders tested against SpHof1-2 in the same assay as above.
Procedure, shortened: as §1

Binder	SPOT peptide array binding signal intensity
MFLISPPASPPPEFD	8.25
VPPPMQPPPIESSNL	1.5

These binders were tested against SpHof1-3 in the same assay as above.
Procedure, shortened: as §1

Binder	SPOT peptide array binding signal intensity
MFLISPPASPPPEFD	≤ 0
VPPPMQPPPIESSNL	≤ 0

What follows are binders tested against SpHse1 in the same assay as above.
Procedure, shortened: as §1

Binder	SPOT peptide array binding signal intensity
MFLISPPASPPPEFD	103
VPPPMQPPPIESSNL	163

The binders below were run against SpLsb1 in the same assay as above.
Procedure, shortened: as §1

Binder	SPOT peptide array binding signal intensity
MFLISPPASPPPEFD	≤ 0
VPPPMQPPPIESSNL	≤ 0

These binders were tested against SpLsb4 in the same assay as above.
Procedure, shortened: as §1

Binder	SPOT peptide array binding signal intensity
MFLISPPASPPPEFD	49
VPPPMQPPPIESSNL	61.5

What follows are binders tested against SpMyo1 in the same assay as above.
Procedure, shortened: as §1

Binder	SPOT peptide array binding signal intensity
MFLISPPASPPPEFD	1430
VPPPMQPPPIESSNL	957

These binders were tested against SpNbp2 in the same assay as above.
Procedure, shortened: as §1

Binder	SPOT peptide array binding signal intensity
MFLISPPASPPPEFD	9
VPPPMQPPPIESSNL	46

What follows are binders tested against SpPex13 in the same assay as above.
Procedure, shortened: as §1

Binder	SPOT peptide array binding signal intensity
MFLISPPASPPPEFD	2.5
VPPPMQPPPIESSNL	5

Each binder was assayed against SpRvs167 in the same assay as above.
Procedure, shortened: as §1

Binder	SPOT peptide array binding signal intensity
MFLISPPASPPPEFD	≤ 0
VPPPMQPPPIESSNL	≤ 0

These binders were tested against SpSla1-D1-D2 in the same assay as above.
Procedure, shortened: as §1

Binder	SPOT peptide array binding signal intensity
MFLISPPASPPPEFD	≤ 0
VPPPMQPPPIESSNL	≤ 0

What follows are binders tested against SpSla1-D3 in the same assay as above.
Procedure, shortened: as §1

Binder	SPOT peptide array binding signal intensity
MFLISPPASPPPEFD	≤ 0
VPPPMQPPPIESSNL	138
